The values below come from PubChem BioAssay (NCI).

This is part of a sample that, as a whole, favours compounds with a hit. Of some 83,000 tested, about 20% had one in any assay.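 Activity criterion: percent growth below 10, measured after cells in 96-well plates were exposed to a single compound concentration for 48 hours.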 Unmarked numbers belong to inactive results. The source made the active and inactive calls.

What all share (assay): NCI-60 one-dose screen, 48 h (100 = growth as untreated, 0 = no growth, -100 = all killed)
One experiment concerns A549/ATCC NSCLC. The conditions noted are these: 10 µM unless noted.
The next experiment relates to DU-145 prostate. Conditions: 10 µM unless noted.
Another experiment relates to K-562 leukemia. Conditions: 10 µM unless noted.
For a further experiment, the system named is RXF 393 renal. The conditions noted are these: 10 µM unless noted.
The next experiment concerns SF-295 CNS. Conditions: 10 µM unless noted.
A further experiment has as its system UACC-257 melanoma. Conditions: 10 µM unless noted.
The test system of another experiment is HT29 colon. Conditions: 10 µM unless noted.
The test system of a further experiment is SNB-75 CNS. The conditions noted are these: 10 µM unless noted.
A further experiment relates to SK-MEL-2 melanoma. Conditions: 10 µM unless noted.
The next experiment concerns ACHN renal. The conditions noted are these: 10 µM unless noted.
Another experiment concerns CAKI-1 renal. The conditions noted are these: 10 µM unless noted.
The subject of the next experiment is A498 renal. The conditions noted are these: 10 µM unless noted.
For the next experiment, the system named is HL-60(TB) leukemia. The conditions noted are these: 10 µM unless noted.
Another experiment relates to OVCAR-5 ovarian. The conditions noted are these: 10 µM unless noted.
For a further experiment, the system named is OVCAR-4 ovarian. Conditions: 10 µM unless noted.
A further experiment has as its system SK-OV-3 ovarian. The conditions noted are these: 10 µM unless noted.
Another experiment concerns HS 578T breast. The conditions noted are these: 10 µM unless noted.
A further experiment relates to NCI/ADR-RES ovarian. Conditions: 10 µM unless noted.
Another experiment concerns T-47D breast. The conditions noted are these: 10 µM unless noted.
Another experiment deals with BT-549 breast. Conditions: 10 µM.

For the compound `O=C1C=CC(=O)C2C1C1(Cl)C(Cl)=C(Cl)C2(Cl)C1(Cl)Cl` (centres undefined), the growth is 60.6% in the experiment on A549/ATCC NSCLC; 70.1% in the experiment with DU-145 prostate; 29.2% with K-562 leukemia; 23.9% with RXF 393 renal; 39.5% in the experiment with SF-295 CNS; 57.5% with UACC-257 melanoma. In addition, the growth was 76.7% in the experiment with HT29 colon; 40.3% in the experiment with SNB-75 CNS; 37% in the experiment on SK-MEL-2 melanoma; 50.8% in the experiment on ACHN renal; 51.8% with CAKI-1 renal; 36.1% in the experiment on A498 renal. Besides, the growth in the experiment with HL-60(TB) leukemia is 9.38% (active); with OVCAR-5 ovarian, 78.3%; with OVCAR-4 ovarian, 58.1%; with SK-OV-3 ovarian, 71%; with HS 578T breast, 58.2%; with NCI/ADR-RES ovarian it was 47.3%. For the same compound, the growth was 28% with T-47D breast and 36.4% in the experiment on BT-549 breast.
Turning to `CCOCC1(CCc2ccccc2)C(=O)NC(=S)NC1=O`, the growth in the experiment with A549/ATCC NSCLC is 97.8%; with DU-145 prostate it was 109%; in the experiment with K-562 leukemia, 105%; in the experiment on RXF 393 renal it was 117%; in the experiment with SF-295 CNS it was 111%; with UACC-257 melanoma, 94.5%. The growth in the experiment with HT29 colon is 108%; in the experiment on SNB-75 CNS, 100%; in the experiment on SK-MEL-2 melanoma, 103%; in the experiment on ACHN renal it was 108%; with CAKI-1 renal, 99.9%; with A498 renal, 96.9%. For the same compound, the growth was 99.4% in the experiment with HL-60(TB) leukemia; 107% in the experiment with OVCAR-5 ovarian; 120% with OVCAR-4 ovarian; 112% in the experiment with SK-OV-3 ovarian; 106% in the experiment on HS 578T breast; 105% in the experiment on NCI/ADR-RES ovarian. The growth in the experiment with T-47D breast was 99.3%; in the experiment with BT-549 breast, 105%.
`COc1ccccc1N1CCN(CCc2c[nH]c3cc4c(cc23)OCO4)CC1`: the growth in the experiment on DU-145 prostate was 103%; in the experiment with K-562 leukemia, 76.3%; with RXF 393 renal, 75.8%; in the experiment on SF-295 CNS it was 41%; with UACC-257 melanoma, 56.7%; with HT29 colon it was 44.2%. For the same compound, the growth with SNB-75 CNS was 91.6%; with SK-MEL-2 melanoma, 57.6%; with ACHN renal, 77.7%; in the experiment with CAKI-1 renal it was 75.5%; in the experiment on A498 renal it was 108%; in the experiment on HL-60(TB) leukemia, 64.8%. The growth with OVCAR-5 ovarian is 60.2%; in the experiment on OVCAR-4 ovarian, 99.2%; in the experiment on SK-OV-3 ovarian, 104%; in the experiment on HS 578T breast, 69.5%; with NCI/ADR-RES ovarian, 86%; in the experiment with T-47D breast, 83.1%. Also, in the experiment on BT-549 breast, the growth was 84.2%.
